Screening data (PubChem BioAssay)
ANO1 block – blocks the mouse calcium-activated chloride channel TMEM16A; Q8BHY3; HEK293 TMEM16A/YFP iodide influx fluorescence, ionomycin; normalized B-score (activity score, 25-100; higher = stronger inhibition) at 10 µM; actives 1.2% (n = 310,000); AID 588511;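 active means ratio plate-corrected score three or more library SD toward inhibition, starting fluorescence score within five deviations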;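 further: score derived from kinetic fluorescence span divided by baseline fluorescence per well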
ANO1 activ – activates or potentiates the mouse TMEM16A chloride channel; Q8BHY3; HEK293 TMEM16A/YFP-H148Q/I152L, iodide quench fluorescence; active compounds read low; B-score at 10 µM; actives 0.3% (n = 340,000); AID 623877;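 active means fluorescence-ratio B-score plate-corrected deviation score at least 3 library SD below zero, with starting fluorescence score within 5 deviations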;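 further: channel opened by trigger with iodide after compound preincubation; score built on the fluorescence ratio of max minus min over baseline; more negative score means more quench and so TMEM16A activation or potentiation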
CHT allo act – allosteric activators of human choline transporter CHT. Q9GZV3. CHT-expressing cells, membrane potential dye, choline EC20; active compounds read high; LV-AA mutant CHT in HEK293 cells. B-score at 10 µM. actives 0.49% (n = 310,000);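 active means initial fluorescence not abnormally high and integrated response B-score, plate-corrected, over 3 SD above library mean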
Target sequence (Q9GZV3 whole entry, looked up): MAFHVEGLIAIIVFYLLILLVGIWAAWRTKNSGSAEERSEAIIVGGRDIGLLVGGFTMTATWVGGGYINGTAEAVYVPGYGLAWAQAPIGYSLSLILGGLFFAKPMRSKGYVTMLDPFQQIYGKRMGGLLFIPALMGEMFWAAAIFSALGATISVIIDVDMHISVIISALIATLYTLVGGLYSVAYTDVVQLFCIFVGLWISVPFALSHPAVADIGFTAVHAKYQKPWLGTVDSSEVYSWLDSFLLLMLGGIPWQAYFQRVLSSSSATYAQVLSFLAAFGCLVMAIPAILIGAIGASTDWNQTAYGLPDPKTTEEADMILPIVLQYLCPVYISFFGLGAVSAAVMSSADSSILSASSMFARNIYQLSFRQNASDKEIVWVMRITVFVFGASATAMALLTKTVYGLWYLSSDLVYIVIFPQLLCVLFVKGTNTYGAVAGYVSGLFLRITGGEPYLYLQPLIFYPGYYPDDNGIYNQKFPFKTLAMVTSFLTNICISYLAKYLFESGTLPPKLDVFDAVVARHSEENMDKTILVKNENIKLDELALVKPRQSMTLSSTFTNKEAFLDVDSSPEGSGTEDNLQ
CHT block – human CHT choline transport inhibition; CHT-expressing cells, membrane potential dye, choline response; active compounds read low; Q9GZV3; actives 0.86% (n = 310,000); B-score at 10 µM;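 active means B-score over 3 SD under the library average, and starting fluorescence ratio not unusually high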;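 further: choline stimulus applied at its EC90 after an EC20 pre-addition; B-score computed on integrated fluorescence ratio after choline addition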
* marks the source's active call; other numbers are inactive results. Compounds with a hit are over-represented: about 2.4% of the library has one in this group of screens.

Results for COc1ccc(F)cc1CSc1nnnn1-c1ccc(O)cc1 ?
ANO1 block: 25*; ANO1 activ: inactive; CHT allo act: inactive; CHT block: inactive

How did Cc1cc(C(C#N)c2ccc(Cl)cc2)c(Cl)cc1NC(=O)c1cc(I)cc(I)c1O (stereo not given) do in these assays?
ANO1 block: 100*; ANO1 activ: inactive; CHT allo act: inactive; CHT block: inactive

Results for O=C(O)CCc1c(C(=O)O)[nH]c2ccccc12 ?
ANO1 block: inactive; ANO1 activ: -16*; CHT allo act: inactive; CHT block: inactive

How did Cn1cc(C(=O)c2ccc(Cl)cc2)cc1-c1nc2ccccc2n1C do in these assays?
ANO1 block: 100*; ANO1 activ: inactive; CHT allo act: inactive; CHT block: inactive

Results for CCOC(=O)C1CCN(S(=O)(=O)c2ccc(C(=O)OC)cc2)CC1 ?
ANO1 block: inactive; ANO1 activ: -13*; CHT allo act: inactive; CHT block: inactive

How did CN(Cc1cccs1)C(=O)CCCc1c[nH]c2ccccc12 do in these assays?
ANO1 block: inactive; ANO1 activ: -6.3*; CHT allo act: inactive; CHT block: inactive

Results for Cn1cc(C(c2ccccc2OCC(=O)O)c2cn(C)c3ccccc23)c2ccccc21 ?
ANO1 block: 25*; ANO1 activ: inactive; CHT allo act: inactive; CHT block: inactive

How did COc1ccc(OC)c2sc(N(CCN(C)C)C(=O)/C=C/c3cccs3)nc12 do in these assays?
ANO1 block: inactive; ANO1 activ: -32*; CHT allo act: inactive; CHT block: inactive

What do the screens show for `COc1cc2c(cc1OC)C(c1cc3ccccc3oc1=O)=NC(C)(C)C2`?
ANO1 block: inactive; ANO1 activ: inactive; CHT allo act: inactive; CHT block: inactive

What do the screens show for `CC(C)c1ccc(NS(=O)(=O)c2ccc(Cl)nc2)cc1`?
ANO1 block: inactive; ANO1 activ: inactive; CHT allo act: inactive; CHT block: inactive

What do the screens show for `Cc1c(-c2ccc(F)cc2)[n+](=O)c2c(n1[O-])CCCCC2`?
ANO1 block: inactive; ANO1 activ: -6.9*; CHT allo act: inactive; CHT block: inactive

How did COc1cc(/C=C2\SC(=S)N(NC(=O)c3ccccc3O)C2=O)ccc1O do in these assays?
ANO1 block: inactive; ANO1 activ: inactive; CHT allo act: inactive; CHT block: inactive

How did CC(C)CC(=O)Nc1ccc(C(=O)COC(=O)C2CC(=O)N(Cc3ccccc3)C2)cc1 (stereo not given) do in these assays?
ANO1 activ: inactive

How did O=C(O)CN1C(=O)/C(=C\c2cccc(OC(=O)c3ccco3)c2)SC1=S do in these assays?
ANO1 block: inactive; ANO1 activ: inactive; CHT allo act: inactive; CHT block: inactive

Results for O=C(CSc1nnc(-c2cccc(F)c2)o1)Nc1nncs1 ?
ANO1 block: inactive; ANO1 activ: inactive; CHT allo act: inactive; CHT block: inactive

What do the screens show for `CC(=O)c1ccc(NC(=S)N2c3ccccc3CC2C)cc1` (stereo not given)?
ANO1 block: inactive; ANO1 activ: inactive; CHT allo act: inactive; CHT block: inactive

Results for CC(C)n1cc(C(=O)N2CCCC(Nc3ccc(F)c(F)c3)C2)cn1 (stereo not given) ?
ANO1 block: inactive; ANO1 activ: inactive; CHT allo act: inactive; CHT block: inactive

What do the screens show for `Cn1c(SCc2nc(-c3ccccc3)no2)nnc1-c1ccco1`?
ANO1 block: inactive; CHT allo act: inactive; CHT block: inactive

Results for O=C(NCc1ccccc1Cl)C1CCCN(S(=O)(=O)c2cccc3nonc23)C1 (stereo not given) ?
ANO1 block: inactive; ANO1 activ: inactive; CHT allo act: inactive; CHT block: inactive

Results for O=[N+]([O-])c1ccc(NC(=S)NCCc2ccccc2)cc1 ?
ANO1 block: 100*; ANO1 activ: inactive; CHT allo act: inactive; CHT block: inactive

What do the screens show for `CC1CCN(C(=O)CSc2nnc(CNC(=O)c3ccco3)o2)CC1`?
ANO1 block: inactive; ANO1 activ: -15*; CHT allo act: inactive; CHT block: inactive

What do the screens show for `CCCCOc1ccc2c(c1)/C(=C(\C(Cl)=C(Cl)Cl)[N+](=O)[O-])N2`?
ANO1 block: inactive; ANO1 activ: inactive; CHT allo act: inactive; CHT block: inactive

How did Cc1cc(C(=O)COC(=O)c2ccc(O)cc2)c(C)n1-c1ccccc1F do in these assays?
ANO1 block: inactive; ANO1 activ: -29*; CHT allo act: inactive; CHT block: inactive

What do the screens show for `O=C(C/C=N/OCc1c(Cl)cccc1Cl)c1cnc(-c2ccccc2)s1`?
ANO1 block: 100*; ANO1 activ: inactive; CHT allo act: inactive; CHT block: inactive

How did CC(C)c1ccc(OCC(=O)NNC(=S)NC(=O)c2ccco2)c(Br)c1 do in these assays?
ANO1 block: inactive; ANO1 activ: inactive; CHT allo act: inactive; CHT block: inactive

What do the screens show for `COc1ccc(Cl)cc1C(=O)CSc1nnnn1C1CCCC1`?
ANO1 block: inactive; ANO1 activ: inactive; CHT allo act: inactive; CHT block: inactive

What do the screens show for `Nc1cc(=O)[nH]c(SCc2cccc3ccccc23)n1`?
ANO1 block: inactive; ANO1 activ: inactive; CHT allo act: inactive; CHT block: inactive

What do the screens show for `O=S(=O)(Nc1ccc2c(c1)OCCO2)c1ccc2oc3ccccc3c2c1`?
ANO1 block: 25*; ANO1 activ: inactive; CHT allo act: inactive; CHT block: inactive

Results for CCC1=NN2C(=N)/C(=C/c3ccc(OS(=O)(=O)c4ccccc4)cc3)C(=O)N=C2S1 ?
ANO1 block: inactive; ANO1 activ: inactive; CHT allo act: inactive; CHT block: inactive

Results for COc1cc(/C=C2/C(=O)NN(c3ccc(Cl)cc3)C2=O)cc(Br)c1O ?
ANO1 block: inactive; ANO1 activ: -6.2*; CHT allo act: inactive; CHT block: inactive

What do the screens show for `Cc1ccc(-c2nc3cnccn3c2Nc2ccc3c(c2)OCO3)cc1`?
ANO1 block: inactive; ANO1 activ: inactive; CHT allo act: inactive; CHT block: inactive

Results for CCOc1ccc(NC(=O)c2ccccc2NS(=O)(=O)c2ccc(F)cc2)c([N+](=O)[O-])c1 ?
ANO1 block: 25*; ANO1 activ: inactive; CHT allo act: inactive; CHT block: inactive

Results for COc1nnc(-c2ccc(N3CCCCC3)c(NC(=O)C3CCCCC3)c2)c2ccccc12 ?
ANO1 block: 100*; ANO1 activ: inactive; CHT allo act: inactive; CHT block: inactive

How did COc1ccccc1N1CCN(Cc2nc(-c3ccc(F)cc3)oc2C)CC1 do in these assays?
ANO1 block: inactive; ANO1 activ: inactive; CHT allo act: inactive; CHT block: inactive

Results for O=[N+]([O-])c1ccc(N2CCCCCC2)c(S(=O)(=O)N2CCCCC2)c1 ?
ANO1 block: inactive; ANO1 activ: inactive; CHT allo act: inactive; CHT block: inactive
